# Data taken from PubChem BioAssay (NCATS).
# “And” between values parts separate entries of the source, which are not always exact repeats. Equal entries are not always repeated. Inconclusive results are not listed. The source made the active and inactive calls. Unless noted, the call rests on the fitted dose curve.
# Legend:
# [1] = target: Bile acid receptor (Homo sapiens) (UniProt Q96RI1); assay: qHTS assay for small molecule agonists of farnesoid X receptor signaling (AID 588527); conditions: HEK293T FXR-UAS-bla, beta-lactamase ratio, 16 h; activation: stronger effect = higher value;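 further: series mostly up to about 77 µM; 0% = vehicle basal and 100% = reference agonist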
# Bile acid receptor (Homo sapiens), sequence (Q96RI1 whole entry, looked up): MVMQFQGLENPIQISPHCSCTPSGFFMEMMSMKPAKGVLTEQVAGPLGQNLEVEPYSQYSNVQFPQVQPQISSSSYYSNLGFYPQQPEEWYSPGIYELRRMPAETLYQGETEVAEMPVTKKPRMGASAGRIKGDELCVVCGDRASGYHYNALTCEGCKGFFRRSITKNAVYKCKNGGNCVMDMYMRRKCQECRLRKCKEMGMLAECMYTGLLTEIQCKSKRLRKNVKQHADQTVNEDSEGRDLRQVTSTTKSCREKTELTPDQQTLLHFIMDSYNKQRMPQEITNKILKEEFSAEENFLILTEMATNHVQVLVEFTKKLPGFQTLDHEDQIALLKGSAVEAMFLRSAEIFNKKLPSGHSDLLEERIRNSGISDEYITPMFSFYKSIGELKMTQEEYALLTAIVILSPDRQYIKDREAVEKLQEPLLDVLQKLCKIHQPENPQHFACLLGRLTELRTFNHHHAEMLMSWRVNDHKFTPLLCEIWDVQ
# In short: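 Read-out: beta-lactamase reporter fluorescence with CCF4 substrate in GeneBLAzer FXR-UAS-bla HEK293T cells, after 16 h compound exposure at 37 C. Response scaled between DMSO basal (0%) and chenodeoxycholic acid at 100 uM (100%).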
# [2] = target: Bile acid receptor (Homo sapiens) (UniProt Q96RI1); assay: qHTS assay for small molecule antagonists of farnesoid X receptor signaling (AID 588526); further: potency means the concentration at half of the fitted maximal effect
# In short: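 Beta-lactamase reporter antagonist mode: HEK293T FXR-UAS-bla cells, titrated compound, CDCA stimulation, 16 h 37 C, CCF4 dye 2 h RT. Data normalized to CDCA 50 uM and DMSO; Hill-fit IC50.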
# [3] = target: Glucocorticoid receptor (Homo sapiens) (UniProt P04150); assay: qHTS assay for small molecule agonists of glucocorticoid receptor signaling (AID 588532; active means well fitted curve in the direction sought with a large enough effect in the signal ratio, with a control signal flat; the % refers to the signal ratio;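 further: 100% = dexamethasone at 0.1 µM and 0% = DMSO only wells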); conditions: HeLa MMTV-bla, beta-lactamase ratio, agonist, 18 h; activation: stronger effect = higher value, percent of dexamethasone control, DMSO zero
# Glucocorticoid receptor (Homo sapiens), sequence (P04150 whole entry, looked up): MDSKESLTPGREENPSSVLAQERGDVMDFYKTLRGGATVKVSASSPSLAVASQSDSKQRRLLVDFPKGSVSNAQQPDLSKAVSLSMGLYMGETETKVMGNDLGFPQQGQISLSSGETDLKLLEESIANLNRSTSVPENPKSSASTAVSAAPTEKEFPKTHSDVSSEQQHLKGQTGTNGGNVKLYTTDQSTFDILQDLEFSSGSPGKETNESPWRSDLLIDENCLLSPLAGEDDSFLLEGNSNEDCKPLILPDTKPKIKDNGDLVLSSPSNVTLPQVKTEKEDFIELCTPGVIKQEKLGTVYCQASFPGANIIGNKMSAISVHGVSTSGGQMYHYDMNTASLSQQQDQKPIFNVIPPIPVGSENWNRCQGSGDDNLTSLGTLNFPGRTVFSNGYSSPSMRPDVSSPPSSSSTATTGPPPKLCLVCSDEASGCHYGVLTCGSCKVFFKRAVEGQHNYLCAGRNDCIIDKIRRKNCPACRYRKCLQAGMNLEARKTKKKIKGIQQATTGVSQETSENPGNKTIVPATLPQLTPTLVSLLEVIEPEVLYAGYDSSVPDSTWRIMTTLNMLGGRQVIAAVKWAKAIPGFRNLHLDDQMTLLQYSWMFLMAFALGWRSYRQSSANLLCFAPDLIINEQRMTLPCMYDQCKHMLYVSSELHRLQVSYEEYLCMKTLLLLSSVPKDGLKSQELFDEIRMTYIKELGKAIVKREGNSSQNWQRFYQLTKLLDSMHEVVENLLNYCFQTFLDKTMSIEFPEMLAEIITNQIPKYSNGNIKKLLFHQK
# In short: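 Agonist-mode qHTS: GRE-driven beta-lactamase in HeLa cells exposed 18 h to titrated compounds (up to 92 uM), then CCF4 ratio read after 2 h at RT; Hill-fitted EC50, efficacy relative to 0.1 uM dexamethasone.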
# [4] = target: Peroxisome proliferator-activated receptor delta (Homo sapiens) (UniProt Q03181); assay: qHTS assay for small molecule agonists of peroxisome proliferator-activated receptor delta signaling (AID 588534);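 further: 0% = DMSO basal wells and 100% = positive control agonist at 10 µM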
# Peroxisome proliferator-activated receptor delta (Homo sapiens), sequence (Q03181 whole entry, looked up): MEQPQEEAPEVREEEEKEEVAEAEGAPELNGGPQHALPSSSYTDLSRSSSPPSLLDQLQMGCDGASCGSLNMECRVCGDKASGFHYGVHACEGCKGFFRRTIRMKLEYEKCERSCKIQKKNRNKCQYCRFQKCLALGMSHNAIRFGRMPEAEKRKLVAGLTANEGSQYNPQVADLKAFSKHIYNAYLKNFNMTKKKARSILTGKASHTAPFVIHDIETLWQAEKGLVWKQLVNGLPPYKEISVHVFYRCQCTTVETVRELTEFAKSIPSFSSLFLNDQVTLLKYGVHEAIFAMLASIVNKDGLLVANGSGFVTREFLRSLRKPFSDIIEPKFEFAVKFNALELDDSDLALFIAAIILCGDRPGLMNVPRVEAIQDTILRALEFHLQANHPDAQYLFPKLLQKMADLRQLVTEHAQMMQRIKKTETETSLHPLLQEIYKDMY
# In short: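 Titration series tested in agonist mode on beta-lactamase reporter cells; 18 hrs at 37 C after a 5 hr pre-incubation. Readout: CCF4 fluorescence, 2 hrs RT. Hill equation gives EC50 and maximal response.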
# [5] = qHTS assay for small molecule antagonists of peroxisome proliferator-activated receptor delta signaling (AID 588535; active means well fitted inhibition curve with a large enough effect in the signal ratio, with a control signal flat, not every such curve was filed as active; the % refers to the signal ratio;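 on max response: cells co-treated with a PPAR-delta agonist as stimulator during compound exposure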); conditions: HEK293T PPARd-UAS-bla, beta-lactamase FRET ratio, 18 h; 460 nm channel
# In short: (§1)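 Antagonist-mode qHTS using GeneBLAzer PPAR-delta-UAS-bla HEK293T cells; compound exposure 18 hrs at 37 C over a titration. Ratiometric CCF4 fluorescence at 460/530 nm; concentration-response points fitted to the Hill equation.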
# [6] = target: Peroxisome proliferator-activated receptor delta (Homo sapiens) (UniProt Q03181); assay: as above
# In short: as §1
# [7] = target: Vitamin D3 receptor (Homo sapiens) (UniProt P11473); assay: qHTS assay for small molecule agonists of vitamin D receptor signaling (AID 588543);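 further: 0% = DMSO basal and 100% = reference agonist control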
# Vitamin D3 receptor (Homo sapiens), sequence (P11473 whole entry, looked up): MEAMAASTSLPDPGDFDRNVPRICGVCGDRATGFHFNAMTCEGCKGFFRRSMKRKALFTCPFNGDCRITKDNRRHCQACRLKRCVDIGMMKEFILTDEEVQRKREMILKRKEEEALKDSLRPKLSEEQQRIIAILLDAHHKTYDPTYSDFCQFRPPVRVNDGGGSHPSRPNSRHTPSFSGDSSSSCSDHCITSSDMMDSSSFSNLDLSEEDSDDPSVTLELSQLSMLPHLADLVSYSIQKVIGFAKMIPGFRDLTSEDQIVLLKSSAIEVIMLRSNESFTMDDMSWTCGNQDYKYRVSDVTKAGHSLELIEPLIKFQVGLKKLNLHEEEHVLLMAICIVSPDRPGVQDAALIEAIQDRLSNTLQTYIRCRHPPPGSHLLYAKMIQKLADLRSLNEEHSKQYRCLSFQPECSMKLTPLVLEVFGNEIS
# In short: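 Measured: β-lactamase reporter activity (CCF4, 405 nm excitation, 460/530 nm emission) in HEK293T VDR-UAS-bla cells after 16 h compound exposure at 37 °C. Normalization against 50 nM 1α,25-dihydroxyvitamin D3 and DMSO; Hill-fit EC50.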
# [8] = qHTS assay for small molecule agonists of retinoid X receptor alpha signaling (AID 588544); conditions: HEK293T RXRa-UAS-bla, beta-lactamase reporter, 18 h; 530 nm emission;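 on activation: 0% = DMSO basal wells and 100% = reference agonist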
# [9] = target: Retinoic acid receptor RXR-alpha (Homo sapiens) (UniProt P19793); assay: as above
# Retinoic acid receptor RXR-alpha (Homo sapiens), sequence (P19793 whole entry, looked up): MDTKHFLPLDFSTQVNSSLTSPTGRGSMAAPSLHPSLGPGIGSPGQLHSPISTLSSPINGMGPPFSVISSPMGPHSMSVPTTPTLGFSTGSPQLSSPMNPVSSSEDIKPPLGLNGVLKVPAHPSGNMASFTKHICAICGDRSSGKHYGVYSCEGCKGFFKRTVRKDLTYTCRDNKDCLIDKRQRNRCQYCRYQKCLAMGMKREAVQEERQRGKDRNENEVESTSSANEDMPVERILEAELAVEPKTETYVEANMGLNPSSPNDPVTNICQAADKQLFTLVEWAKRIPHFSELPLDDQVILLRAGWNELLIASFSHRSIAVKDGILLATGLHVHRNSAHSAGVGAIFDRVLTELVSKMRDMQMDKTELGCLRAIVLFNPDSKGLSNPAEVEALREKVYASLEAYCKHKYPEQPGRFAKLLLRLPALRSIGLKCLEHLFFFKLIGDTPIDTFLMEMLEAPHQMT
# [10] = qHTS assay for small molecule activators of the nuclear factor-kappa B (NF-kB) signaling pathway (AID 651749; active means well fitted activation curve with a large enough effect in the signal ratio; the % refers to the signal ratio; further: series mostly up to about 77 µM; % of control where 0% means no effect); conditions: NF-kB-bla ME-180 cells, beta-lactamase FRET ratio, 16 h; activation: stronger effect = higher value
# In short: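 FRET-based beta-lactamase detection in ME-180 cells reports NF-kB response-element-driven transcription following overnight (16 hr) compound treatment.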
# [11] = qHTS assay for environmental chemicals that activate the Aryl hydrocarbon Receptor (AhR) signaling pathway (AID 651777; active means well fitted curve in the direction sought with a large enough effect; an effect the other way counts as inactive or inconclusive; further: % of control where 0% means no effect; nearly all actives have a fitted effect of over 15% in size); conditions: 1A2-DRE human hepatoma cells, luciferase, 24 h; activation: stronger effect = higher value
# In short: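 Luminescence read-out: One-Glo added for 30 min at RT after 24 hr compound treatment (37 C, 5% CO2) of human hepatoma cells expressing a DRE/CYP1A2 promoter–luciferase reporter; increased signal indicates AhR activation.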
# [12] = target: Peroxisome proliferator-activated receptor alpha (Homo sapiens) (UniProt Q07869); assay: qHTS assay for small molecule agonists of the peroxisome proliferator-activated receptor alpha (PPARalpha) signaling pathway (AID 651778; active means well fitted curve in the direction sought with a large enough effect; an effect the other way counts as inactive or inconclusive; further: % of control where 0% means no effect); conditions: PathHunter PPARalpha complementation, chemiluminescence, 6 h; max response: stronger effect = higher value
# Peroxisome proliferator-activated receptor alpha (Homo sapiens), sequence (Q07869 whole entry, looked up): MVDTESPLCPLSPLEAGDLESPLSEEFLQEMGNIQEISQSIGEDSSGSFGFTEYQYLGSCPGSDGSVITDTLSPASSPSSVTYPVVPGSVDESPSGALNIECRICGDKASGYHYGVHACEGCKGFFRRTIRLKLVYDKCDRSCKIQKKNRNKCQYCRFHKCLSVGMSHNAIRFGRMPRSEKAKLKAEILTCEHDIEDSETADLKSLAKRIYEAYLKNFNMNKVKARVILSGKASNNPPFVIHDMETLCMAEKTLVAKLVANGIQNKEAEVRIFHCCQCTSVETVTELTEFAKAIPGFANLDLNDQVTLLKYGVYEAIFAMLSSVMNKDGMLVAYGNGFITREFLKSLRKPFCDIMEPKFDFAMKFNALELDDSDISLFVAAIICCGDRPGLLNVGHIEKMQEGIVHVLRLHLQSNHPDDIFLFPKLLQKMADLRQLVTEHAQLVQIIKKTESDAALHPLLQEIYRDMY
# In short: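 Chemiluminescence from complemented enzyme reported PPARalpha activation in cells after 6 hr of compound treatment at 37 C. The detection reagent was incubated for 60 min at room temperature, and compounds were scored as agonists.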
# [13] = qHTS assay for small molecule agonists of the antioxidant response element (ARE) signaling pathway measured by Nrf2-dependant transcriptional activity - cell viability counter screen (AID 720653; active means well fitted curve in the direction sought with a large enough effect in the repeat runs; an effect the other way counts as inactive or inconclusive; further: on the % scale 0 is the no-effect control and ±100 the full control effect); conditions: ARE-bla HepG2 viability, CellTiter-Glo ATP luminescence, 16 h; max response: stronger effect = lower value
# In short: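 Cytotoxicity counter screen: intracellular ATP quantified by CellTiter-Glo luminescence in the same ARE-bla HepG2 plates, after 16 h compound exposure and a 2 h beta-lactamase substrate step.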
# [14] = qHTS assay for cell viability of HEK293 cells (AID 743288; active means well fitted curve in the direction sought with a large enough effect; an effect the other way counts as inactive or inconclusive; further: on the % scale 0 is the no-effect control and ±100 the full control effect; nearly all actives have a fitted effect of over 50% in size); conditions: ATP luminescence (CellTiter-Glo), 18 h; max response: stronger effect = lower value
# In short: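 HEK293, 18 h, 37 C, ATP luminescence. Cells at 2,000/well were allowed at least 5 h to settle before dosing; CellTiter-Glo developed 30 min at RT.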
# [15] = qHTS assay for cell viability of the p53RE-bla HCT-116 cell line (AID 743292; active means well fitted curve in the direction sought with a large enough effect; an effect the other way counts as inactive or inconclusive; further: on the % scale 0 is the no-effect control and ±100 the full control effect; nearly all actives have a fitted effect of over 55% in size)
# In short: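 Luminescent ATP quantitation (CellTiter-Glo) served as the viability read-out; reagent was added after 16 h compound exposure at 37 C and read after 30 min at room temperature. Cells: p53RE-bla HCT-116, 4,000 per well.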
# [16] = target: Thyroid hormone receptor beta (Homo sapiens) (UniProt P10828); assay: qHTS assay for small molecule agonists of thyroid hormone receptor beta signaling (AID 588545);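 further: 0% = DMSO only and 100% = 10 nM T3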
# Thyroid hormone receptor beta (Homo sapiens), sequence (P10828 whole entry, looked up): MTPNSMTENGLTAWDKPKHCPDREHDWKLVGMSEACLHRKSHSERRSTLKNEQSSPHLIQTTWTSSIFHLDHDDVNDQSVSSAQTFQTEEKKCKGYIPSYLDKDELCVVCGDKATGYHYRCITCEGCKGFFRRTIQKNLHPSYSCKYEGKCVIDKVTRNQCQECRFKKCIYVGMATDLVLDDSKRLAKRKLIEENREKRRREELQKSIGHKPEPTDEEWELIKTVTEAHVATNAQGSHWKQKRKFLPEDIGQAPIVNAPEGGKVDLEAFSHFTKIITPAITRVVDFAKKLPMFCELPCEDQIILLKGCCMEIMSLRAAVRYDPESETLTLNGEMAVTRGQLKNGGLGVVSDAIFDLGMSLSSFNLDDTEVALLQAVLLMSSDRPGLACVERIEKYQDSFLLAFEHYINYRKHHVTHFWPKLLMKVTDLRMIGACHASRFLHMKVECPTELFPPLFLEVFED
# In short: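 Efficacy and EC50 values derive from Hill fits of qHTS titration data, normalized to 10 nM T3 and DMSO-only wells. HEK 293 reporter cells were stimulated for 18 hrs at 37 C, with beta-lactamase activity measured by CCF4 fluorescence.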
compound,measurement,setting,value
c1ccc(-c2ccc(-c3ccccc3)cc2)cc1,activation,[1],2.41% (inactive)
CCCOCC(=Nc1ccc(Cl)cc1C(F)(F)F)n1ccnc1,Potency,[2],inactive
same,activation,[3],-3.28% (inactive)
same,outcome,[4],inactive
same,max response,[5],18.7%
same,Potency,[6],inactive
same,outcome,[7],inactive
same,max response,[8],-2.58%
same,Potency,[9],inactive
same,activation,[10],-1.47% (inactive)
same,activation,[11],14% (inactive)
same,max response,[12],9.44% (inactive)
same,max response,[13],-4.06% (inactive)
same,max response,[14],-21.5% (inactive)
same,Potency,[15],inactive
Cc1c(C(=O)O)c(O)cc2c1C(=O)c1c(O)c([C@H]3O[C@H](CO)[C@@H](O)[C@H](O)[C@H]3O)c(O)c(O)c1C2=O,activation,[1],-1.49% (inactive)
S=C1NC=NC2N=CNC12 (configuration not stated),activation,[1],-5.16% (inactive)
CCOCCO,activation,[1],0.436% (inactive)
O=C/C(Cl)=C(/Cl)C(=O)O,Potency,[2],44.7 µM (active)
same,activation,[3],-13.8% (inactive)
same,outcome,[7],inactive
same,Potency,[16],inactive
same,activation,[10],1.31% (inactive)
same,activation,[11],5.71% (inactive)
same,max response,[12],-1.15% (inactive)
same,max response,[13],-4.23% (inactive)
same,Potency,[15],inactive
O=C(Nc1ccccc1)c1cc(Cl)ccc1O,activation,[1],1.59% (inactive)
CN(C)Cc1cc(CN(C)C)c(O)c(CN(C)C)c1,activation,[1],-0.172% (inactive)
NC1=NC(S)C2N=CN=C2N1 (configuration not stated),activation,[1],2.34% (inactive)
CCN(CC)c1ccc(N)cc1,activation,[1],-0.874% (inactive)
Cc1nc2ccc(Cl)cc2[nH]1,activation,[1],-1.36% (inactive)
O=C1c2ccccc2C(=O)C1(O)O,activation,[1],2.64% (inactive)
Nc1cccc(N)c1,activation,[1],0.315% (inactive)
CC(C)OB(OC(C)C)OC(C)C,activation,[1],-0.77% (inactive)
CC[C@H](C)C1O[C@]2(C=C[C@@H]1C)C[C@@H]1C[C@@H](C/C=C(\C)[C@@H](O[C@H]3C[C@H](OC)[C@@H](O[C@H]4C[C@H](OC)[C@H](NC(C)=O)[C@H](C)O4)[C@H](C)O3)[C@@H](C)/C=C/C=C3\CO[C@@H]4[C@H](O)C(C)=C[C@@H](C(=O)O1)[C@]34O)O2 (some centres not stated),activation,[1],6.91% (inactive)
CC(C)(C)c1ccc(O)c(C(C)(C)C)c1,activation,[1],3.24% (inactive)
c1ccc2c(c1)Cc1ccccc1-2,activation,[1],0.0131% (inactive)
CCc1c(C(=O)O)c(=O)cnn1-c1ccc(Cl)cc1,activation,[1],1.28% (inactive)
COC(C)=O,activation,[1],-0.0908% (inactive)
CN=C(N)NCC1CCOC1 (configuration not stated),activation,[1],-3.33% (inactive) and 1.46% (inactive)
O=Cc1ccccc1Cl,activation,[1],0.21% (inactive)
